This note sets out measurements from PubChem BioAssay (NCI).

Common to all, as to assay: NCI-60 one-dose screen, 48 h (100 = growth as untreated, 0 = no growth, -100 = all killed)
The subject of assay [1] is HCT-15 colon. Particulars: 10 µM.
Assay [2] deals with HT29 colon. The following applies: 10 µM.
For assay [3], the system named is SNB-75 CNS. Particulars: 10 µM.
Assay [4] deals with SNB-19 CNS. The following applies: 10 µM.
The test system of assay [5] is PC-3 prostate. The following applies: 10 µM.
Assay [6] deals with SK-MEL-5 melanoma. Particulars: 10 µM.
Assay [7] has as its system UACC-62 melanoma.
The test system of assay [8] is LOX IMVI melanoma. Particulars: 10 µM.
For assay [9], the system named is SK-MEL-28 melanoma. The following applies: 10 µM.
In assay [10] the test system is SK-MEL-2 melanoma. Particulars: 10 µM.
Assay [11] concerns UO-31 renal. The following applies: 10 µM.
Assay [12] relates to TK-10 renal.
In assay [13] the test system is ACHN renal. The following applies: 10 µM.
Assay [14] has as its system CAKI-1 renal. The following applies: 10 µM.
Assay [15] concerns A498 renal. The following applies: 10 µM.
For assay [16], the system named is MOLT-4 leukemia. The following applies: 10 µM unless noted.
The subject of assay [17] is U251 CNS. Particulars: 10 µM.
Assay [18] concerns EKVX NSCLC. Particulars: 10 µM.
Assay [19] relates to CCRF-CEM leukemia. The following applies: 10 µM.

“And” between values parts separate entries of the source, which are not always exact repeats. Identical values can stand only once. Compounds without any hit were thinned out: in the full panel of roughly 83,000, 20% have a hit.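 Step 1: grow cells in 96-well plates. Step 2: add test compound at a single concentration. Step 3: incubate 48 h. Step 4: record percent growth.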 Unmarked numbers belong to inactive results. The source made the active and inactive calls. Rule for the calls: active = growth percent below 10; inactive = the rest.

Regarding `CN(C)CCNc1cccc2sc3ccc(O)cc3c(=O)c12`, the growth in assay [1] is 26.9%; in assay [2], 6.36% (active); in [3], 31.8%; in assay [4], 57.4%; in [5], 38.7%; in [6], 44%. Besides, the growth in assay [7] (10 µM) is 57.8%; in [8] it was 18.3%; in assay [9] it was 69.2%; in [10] it was 64%; in assay [11], 20%; in assay [12] (10 µM) it was 58%. The growth was 14.9% in [13], 5.13% (active) in [14], 92.5% in assay [15] and 14.3% in [16].
Take `O=C(CNS(=O)(=O)Cc1ccccc1)NNc1ccccc1`: the growth in [1] was 27.8%; in assay [2], 81.5%; in [3], 76.8%; in assay [4] it was 88.3%; in [17] it was 82.7%; in assay [5] it was 63.2%. The growth in assay [6] was 47.5%; in [7] (10 µM), 14.9%; in assay [9], 94%; in [10], 97.1%; in [18], 53.3%; in assay [11], 35.7%. Further, the growth in assay [12] (10 µM) was 90.6%; in assay [13], 36.7%; in assay [14], 39.8%; in [15], 108%; in [19], 45.2%; in assay [16], 35.4%.
For the molecule `CO[C@@]12[C@H](COC(N)=O)C3=C(C(=O)C(C)=C(N)C3=O)N1C[C@@H]1N[C@@H]12`, the growth in assay [7] (25 µM) is -83.6% (active) and -100% (active); in assay [12] (25 µM), -32.7% (active) and -74.4% (active).
Regarding `O=C1C=CC(=O)N1c1ccc(N2C(=O)C=CC2=O)cc1`, the growth in [1] was 91.4%; in assay [2], 105%; in [3], 95.6%; in [17], 101%; in assay [5], 112%; in assay [6], 103%. Also, the growth was 96.5% in assay [7] (10 µM); 85% in [8]; 135% in assay [9]; 108% in [10]; 90.8% in assay [18]; 76.7% in assay [11]. The growth in [12] (10 µM) is 92%; in assay [13], 92.2%; in assay [14] it was 69.9%; in [15], 149%; in assay [19], 15.9%; in assay [16] it was -9.11% (active).
Regarding `Cc1c(-c2ccccc2)[nH]c2ccccc12`, the growth was 106% in assay [1]; 103% in assay [2]; 89.9% in [3]; 110% in assay [4]; 106% in assay [17]; 87.8% in [5]. The growth in assay [7] (10 µM) was 96.3%; in assay [8], 81.5%; in assay [9] it was 121%; in [10] it was 115%; in assay [18], 104%; in [11], 90.4%. Besides, the growth in [12] (10 µM) is 119%; in [13] it was 100%; in assay [14], 91.5%; in assay [15], 91.3%; in assay [19], 95.1%; in [16], 99.6%.
Turning to `COc1ccc(N)c2c1C(=O)c1ccccc1C2=O`, the growth in assay [1] was 87.1%; in [2] it was 93.6%; in [3] it was 95.6%; in assay [4], 101%; in [17] it was 97.9%; in assay [5], 89.6%. Also, the growth in assay [7] (10 µM) was 94.3%; in assay [8], 104%; in assay [9], 128%; in [10] it was 99.5%; in assay [18], 106%; in assay [11] it was 68.5%. Also, the growth in assay [12] (10 µM) was 102%; in assay [13], 96.9%; in assay [14], 74%; in assay [15] it was 93.4%; in [19] it was 89.9%; in [16] it was 67%.
In the case of `Cc1cc(N=C2C=CC(=[N+](C)C)C=C2)c(N)cc1N`, the growth is 109% in assay [1]; 93.8% in assay [2]; 102% in assay [3]; 87.3% in assay [4]; 93.2% in assay [17]; 90% in assay [6]. Besides, the growth in assay [7] (10 µM) was 89.8%; in [8], 79%; in assay [9], 103%; in assay [10], 106%; in assay [18], 85.4%; in [11], 71.5%. For the same molecule, the growth in [12] (10 µM) is 106%; in assay [13], 91%; in assay [14], 92.8%; in assay [15], 75.7%; in assay [19], 89.3%; in assay [16], 91.3%.
As to `CC1CCC2(C(=O)O)CCC3(C)C(=CCC4C5(C)CC(O)C(O)C(C)(CO)C5C(O)CC43C)C2C1C` (stereo not drawn), the growth was 112% in [1]; 110% in assay [2]; 91.8% in [3]; 98.7% in assay [4]; 103% in assay [17]; 97.5% in assay [5]. Further, the growth in assay [6] is 4.98% (active); in [7] (10 µM) it was 104%; in assay [8], 107%; in assay [10], 104%; in assay [18], 113%; in assay [11], 92.8%. The growth is 108% in assay [12] (10 µM); 116% in assay [13]; 118% in [14]; 88.5% in assay [19]; 113% in assay [16].
Consider `N#CC(=C1C=CC(=NO)C=C1)c1ccccc1`, for which the growth in assay [1] is 9.7% (active); in assay [2], 1.57% (active); in assay [3], -1.66% (active); in assay [4], 59.6%; in assay [17] it was 9.88% (active); in [5], 3.44% (active). The growth in assay [6] was 2.56% (active); in [8], -6.53% (active); in assay [9], 76.3%; in [10], 41.1%; in assay [18], 55.1%; in assay [11], 48.4%. Further, the growth in assay [12] (10 µM) was 27.2%; in [13] it was 9.06% (active); in [14], 52.3%; in assay [15], 48%; in assay [19], 3.4% (active); in [16] it was 19.2%.
